Inhibition data for 63 molecules are collected here from PubChem BioAssay AID488841 (Sanford-Burnham Center for Chemical Genomics, 2010).

About 380 (27%) of roughly 1,400 compounds were called active.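 Rule for the calls: active = mean inhibition above 50% across duplicate retests at 10 µM; inactive = the rest.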 The list shows a part of the results.

A short description of this experiment: yeast NALP1 reporter signal suppression – S. cerevisiae, luminescence, single concentration, NALP1 inhibitor project, confirmation (AID 488841).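 Note: plate controls were DMSO in galactose medium for no effect and cells in plain SD medium for full effect.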 Particulars: S. cerevisiae NALP1/ASC/Caspase-1 reporter, beta-gal luminescence; at 10 µM; active compounds read high.
On to `O=C(Cc1cccs1)Nc1nc(-c2ccc(F)cc2F)cs1`, for which the inhibition was 71.6% (active).
Regarding `CCOC(=O)c1nnc(-c2ccc(C)cc2)nc1Sc1ccc(Cl)cc1`, the inhibition is 10.3% (inactive).
In the case of `O=[N+]([O-])c1ccc(OCC(O)CN2CCN(c3ccccc3F)CC2)cc1` (stereo not drawn) it was 55.2% (active); in that of `Cc1ccc(N2C(=O)CC(Sc3ccccc3C(=O)O)C2=O)cc1` (stereo not drawn), 40.4% (inactive); in that of `Cn1c(N)c(C(=O)COC(=O)C2(c3ccc(Cl)cc3)CCCC2)c(=O)n(C)c1=O`, 28.2% (inactive).
For the molecule `CCc1ccc(CC(=S)N2CCOCC2)cc1`, the inhibition was 42.3% (inactive).
Take `COc1ccccc1NS(=O)(=O)c1ccc(NC(=O)Cc2cccs2)cc1`: the inhibition is 31.7% (inactive).
Take `CCOC(=O)c1c(C)[nH]c(C)c1C(=O)COC(=O)c1cc2ccccc2cc1O`: the inhibition was 37.1% (inactive).
Next, `S=C(NC1CCCCC1)NN(c1ccccc1)c1ccccc1`: 21.3% (inactive); `CN(C)S(=O)(=O)c1cccc2c1C(=O)c1ccccc1C2=O`: 39.2% (inactive).
Regarding `CCCCCCCCCCCCCCCC[n+]1cccc2ccccc21`, the inhibition was 95% (active).
Turning to `COc1ccc(CC(C)N2CCN(Cc3ccccc3)CC2)c(OC)c1` (stereo not drawn), the inhibition was 27.8% (inactive).
In the case of `CCN(C(=O)c1ccco1)c1nnc(-c2ccc(OC)cc2)s1` it was 38% (inactive); in that of `Cc1c(Cl)c([N+](=O)[O-])nn1Cc1ccc(C(=O)N/N=C\c2ccccn2)o1`, 28.8% (inactive); in that of `O=C(Nc1ccon1)c1cc2ccccc2oc1=O`, 31.5% (inactive).
Regarding `O=C(CNC(c1ccccc1)c1ccccc1)Nc1c(F)cccc1F`, the inhibition was 26.1% (inactive).
With `O=C(O)c1cccnc1C(=O)N1CCc2c([nH]c3ccccc23)C1C(F)(F)F` (stereo not drawn), the inhibition is 0.7% (inactive).
Next, `Cc1ncc(S(=O)(=O)c2ccccc2)c(-c2ccccc2Cl)n1`: 10.2% (inactive); `CN(C)CCN(C(=O)/C=C/c1cccs1)c1nc2ccc(F)cc2s1`: 72.1% (active); `Cc1ccc(CC(=O)Nc2ccccc2-c2ccccc2)cc1C`: 35.9% (inactive).
For `CC1=CC(C)(C)Nc2ccc(OC(=O)C(C)N3C(=O)c4ccccc4C3=O)cc21` (stereo not drawn), the inhibition is 32.8% (inactive).
Regarding `O=[N+]([O-])c1cc(Cc2ccccc2)cc(C=Nc2ccc(N3CCOCC3)cc2)c1O`, the inhibition was 47.5% (inactive).
Next, `CC(C)(C)c1ccc(COn2c(=O)c(-c3ccco3)[n+]([O-])c3ccccc32)cc1`: 12.9% (inactive); `CCOc1c(Cl)cc(CNCC(C)C)cc1OC`: 32.7% (inactive).
Next, `CNc1ccc(/C=C/C(=O)c2ccc3c(c2)OCCO3)cc1[N+](=O)[O-]`: 52.8% (active); `Cc1noc(C)c1S(=O)(=O)N1CCC(C(=O)N2CCC(N3CCCCC3)CC2)CC1`: 22.1% (inactive); `Cc1nn(-c2ccccc2)c(Cl)c1/C=C(\C#N)C(=O)NC(C)C`: 55.2% (active).
Next, `c1ccc2[nH]c3cc4ncnc4cc3nc2c1`: 52.8% (active); `CCCn1c(-c2cccnc2Cl)nc2cc(Cl)c(Cl)cc21`: 41.4% (inactive).
Turning to `Cc1ccc(OCCCCN2CCCCC2)c(Br)c1`, the inhibition is 41.6% (inactive).
With `CCCCNCCOCCOc1ccc(Cl)cc1Br`, the inhibition was 48% (inactive).
Next, `COc1ccc(OCC(O)Cn2c(=N)n(Cc3ccccc3)c3ccccc32)cc1` (stereo not drawn): 27.4% (inactive); `CCNC(=S)SCCOc1ccccc1C`: 57.5% (active); `CC(C)NC(=O)CSc1nc(-c2ccccc2)cs1`: 56.1% (active).
As to `CCCSc1nnc(C(C)C)n1N`, the inhibition was 21.8% (inactive).
With `CCC(C(=O)NCc1ccco1)N(C(=O)CNS(=O)(=O)c1ccccc1)c1ccc(OC)cc1` (stereo not drawn), the inhibition is 23.4% (inactive).
Next, `Clc1ccc(SCCCCN2CCOCC2)cc1`: 33% (inactive); `O=C(c1nnsc1S(=O)c1ccc(Cl)cc1)N1CCOCC1` (stereo not drawn): 76.7% (active); `c1ccc(CC2CCN(c3nnnn3-c3ccccc3)CC2)cc1`: 26.4% (inactive).
With `Cc1occc1C(=O)Nc1c(F)c(F)c(F)c(F)c1F`, the inhibition is 25.9% (inactive).
Take `Cc1cccc(N/C=C/C(=C(C#N)C#N)N(C)C)c1`: the inhibition is 30.9% (inactive).
With `CCOC(=O)C1CCN(C(=O)c2cc3cc4cc(OC)ccc4nc3o2)CC1`, the inhibition is 45.9% (inactive).
In the case of `C#C[C@]1(O)CC[C@H]2[C@@H]3CCC4=C(CCC(=O)C4)[C@H]3CC[C@@]21C` it was 59.2% (active); in that of `CCOc1ccc(N2C(=O)CC(N)C2=O)cc1` (stereo not drawn), 64.3% (active); in that of `CC(C)OC(=O)COc1ccc(-c2ccccc2)cc1`, 25.2% (inactive).
As for `O=C1C=CC(=O)N1CCNc1ncc(C(F)(F)F)cc1Cl`, the inhibition was 46.6% (inactive).
On to `CCn1cc(C(=O)O)c(=O)c2cc(F)c(N3CCNCC3)cc21`, for which the inhibition is 27.4% (inactive).
In the case of `COc1ccc(NCc2ccc([N+](=O)[O-])s2)cc1` it was 14.8% (inactive); in that of `Cc1ccn2cc(-c3ccc(NC(=O)c4ccco4)cc3)nc2c1`, 82.7% (active).
Next, `NC(=NCCc1ccc(Cl)cc1)NS(=O)(=O)c1ccc(F)cc1`: 23.1% (inactive); `CC1CCN(c2nc(CN3CCCCC3)nc3scc(-c4ccccc4)c23)CC1`: 65.5% (active); `CC[n+]1c(/C=C2\Sc3ccccc3N2C)ccc2cccc(C)c21`: 96.8% (active).
Regarding `Cc1cccc(NC2=C(Cl)C(=O)OC2NC(=O)c2ccccc2)c1` (stereo not drawn), the inhibition is 7.1% (inactive).
Next, `CCCOc1ccc(C(=O)C(CN2CCCC2)c2ccccc2)cc1` (stereo not drawn): 50.8% (active); `O=C(CN1CCN(c2cccc(Cl)c2)CC1)Nc1ccc(S(=O)(=O)N2CCOCC2)cc1`: 35.4% (inactive); `O=C(O)c1ccccc1SC1CC(=O)N(c2ccccc2)C1=O` (stereo not drawn): 37.8% (inactive).
As for `CC(=O)Nc1ccc2nc(CN3CCC(CO)(CCc4ccccc4)CC3)ccc2c1`, the inhibition was 34.5% (inactive).
As to `Cc1cc(OCCN2CCCC2)cc(C(C)C)c1`, the inhibition is 34.4% (inactive).
As for `Cc1ccc(NC(=O)c2cccc(S(=O)(=O)N(C)c3ccccc3)c2)cc1S(=O)(=O)N1CCOCC1`, the inhibition is 28.9% (inactive).
As for `CN1c2ccccc2Sc2cc(N)ccc21`, the inhibition is 94% (active).
With `CN(C)CCCN(C(=O)c1ccc2c(c1)CCCC2)c1nc2ccc(Cl)cc2s1`, the inhibition was 78.2% (active).
For the molecule `O=[N+]([O-])c1ccc2cn(-c3ccccc3)nc2c1`, the inhibition was 40.4% (inactive).
With `COc1ccc(CC2(C)OC(c3ccc(C)cc3)=NN2C(C)=O)cc1` (stereo not drawn), the inhibition is 55.5% (active).
